TMEM16A inh: inhibitors of mouse TMEM16A calcium-activated chloride channel; Q8BHY3; HEK293 TMEM16A/YFP iodide influx fluorescence, ionomycin; normalized B-score (activity score, 25-100; higher = stronger inhibition) at 10 µM; hit rate 1.2% among 310,000; AID 588511;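 active = ratio plate-corrected score three or more library SD toward inhibition, starting fluorescence score within five deviations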;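 note: score derived from kinetic fluorescence span divided by baseline fluorescence per well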
GRIN3A LBD mod: modulates the human NR3A ligand-binding domain. NR3A LBD differential scanning fluorimetry, Tm shift; 0% = protein alone, 100% = glycine-bound protein. Tm shift relative to glycine control, % at 25 µM. hit rate 2.5% among 340,000. AID 1259313;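 active = melting temperature shift of at least 10% of the positive control shift, at one fixed dose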
TMEM16A act: activators or potentiators of mouse TMEM16A chloride channel; B-score at 10 µM; hit rate 0.3% among 340,000; HEK293 TMEM16A/YFP-H148Q/I152L, iodide quench fluorescence; hits give low values; Q8BHY3; AID 623877;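 active = fluorescence-ratio B-score plate-corrected deviation score at least 3 library SD below zero, with starting fluorescence score within 5 deviations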;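 note: channel opened by trigger with iodide after compound preincubation; score built on the fluorescence ratio of max minus min over baseline; more negative score means more quench and so TMEM16A activation or potentiation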
MPTP block: inhibitors of mitochondrial permeability transition pore; AID 602449; hit rate 1.4% among 360,000; inhibition, % at 10 µM; isolated mouse mitochondria, Ca2+ swelling absorbance, 30 min;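 active = inhibition of 50% or more, scaled per plate between neutral and stimulator controls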;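 note: 0% = DMSO wells given calcium and 100% = 1 mM EGTA wells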
CRFBP-R2 block: blocks CRF-induced signaling of the CRF-BP/CRF-R2 complex; HEK293 CRF-R2/CRF-BP, CRF-induced calcium fluorescence; inhibition, % at 11.8 µM; hit rate 0.59% among 350,000; AID 588475;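 active = inhibition of the ligand-induced calcium signal above about 50% at the single tested concentration, limit read from the data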
CRFR2-BP ag: agonists of human CRF-binding protein/CRF-R2 receptor complex | HEK293 CRF-R2/CRF-BP, calcium dye fluorescence (FLIPR); percent of saturating CRF peptide response | activation, % at 13.2 µM | hit rate 0.46% among 350,000 | AID 588473;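 active = activation of at least 50%, plus an integration ratio under a set limit after plate pattern correction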;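 note: plate controls were neutral control wells without compound for no effect and CRF at EC100 for full effect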
TMEM16A reconf: re-confirmation of mouse TMEM16A chloride channel inhibitors; shares compounds with TMEM16A inh; HEK293 TMEM16A/YFP-H148Q, iodide quench fluorescence; ionomycin added to raise cell calcium; inhibition, % at 10 µM; hit rate 39% among 2,300; AID 652189;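 active = mean duplicate percent inhibition, scaled so buffer wells are 0 and the reference blocker 100, over three buffer SD above buffer mean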
HEK293 Ca mobil: counter-screen for TMEM16A inhibitors: effect on calcium mobilization; calcium response (% of ionomycin), % at 10 µM; shares compounds with TMEM16A inh; TMEM16A/YFP HEK293, Fluo4 calcium mobilization; hit rate 2% among 2,300;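 active = duplicate-averaged calcium signal over 20% of the ionomycin maximum, relative to buffer baseline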;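 note: each well's signal is peak minus trough fluorescence divided by its pre-addition baseline; 0% = buffer wells and 100% = ionomycin wells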
YFP-HEK293 quench: counter-screen for TMEM16A inhibitors: effect in parental YFP-HEK293 cells | shares compounds with TMEM16A inh | iodide YFP quench, ionomycin | YFP ratio F(max-min)/F0 at 10 µM | 2,300 tested, under 10 active;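 active = yellow fluorescent protein signal ratio exceeding the buffer control mean by over 5 SD of those controls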;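 note: ratio is mean of duplicate wells from kinetic YFP trace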
ClC-1 inh: rat ClC-1 inhibition, TMEM16A specificity screen; AID 652236; CHO ClC-1-YFP, iodide influx fluorescence quench; iodide control reads 0, buffer control 100; 2,300 tested, under 10 active; ratio percent, % at 10 µM; shares compounds with TMEM16A inh;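 active = duplicate-mean ratio percent above the mean of iodide-only control wells, which defines zero, plus 5 of their SD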;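 note: higher percent means stronger block of ClC-1 iodide influx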
Numbers without * were called inactive; i = inactive; x = no result shown. An excerpt weighted towards active compounds, which were near 5.1% of everything screened.

SMILES	TMEM16A inh	GRIN3A LBD mod	TMEM16A act	MPTP block	CRFBP-R2 block	CRFR2-BP ag	TMEM16A reconf	HEK293 Ca mobil	YFP-HEK293 quench	ClC-1 inh
Cc1ccccc1-c1ccc(C(=O)Nc2cccc(F)c2)o1	i	-5.2	i	4.1	-8.5	2.7	x	x	x	x
Cc1ccc(NC(=O)CN2c3cccc4cccc(c34)S2(=O)=O)cc1	x	-3.6	i	-0.4	-8.4	-0.4	x	x	x	x
CCCCC1CC(C)(C(=O)CSc2nc3ccccc3s2)OC1=O (configuration not stated)	100*	-6.0	i	1.7	33.3	0.2	30.0%*	i	-1.01	-2.5
O=C(OCC(=O)N1CCCCC1)c1cccs1	x	3.8	i	1.3	-15.2	2.1	x	x	x	x
CCN1CCN(CCCNC(=O)c2cc3c(s2)-c2ccccc2OC3)CC1	i	0.1	i	-0.5	14.8	-0.8	x	x	x	x
CC(=O)Oc1ccc2c(c1)C(=O)c1ccccc1CO2	i	0.9	i	0.1	-32.2	1.6	x	x	x	x
C/C=C(/C)C(=O)OC1c2c(ccc3ccc(=O)oc23)OC(C)(C)C1OC(=O)/C(C)=C\C (configuration not stated)	25*	-5.8	i	0.8	24.4	1.6	28.0%*	26.5%*	-1	-16.5
Cc1ccc(S(=O)(=O)N(Cc2ccccc2)Cc2ccco2)cc1	100*	-0.9	i	1.6	-9.6	1.2	28.0%*	i	-1.02	-8.5
Cc1cccc(NC(=O)C2C(c3ccccc3)C2(Cl)Cl)c1 (configuration not stated)	100*	-20.0	i	15.2	-2.7	0.5	i	i	-0.909	-10.0
O=C(Nc1nc(-c2cccs2)cs1)c1ccc(S(=O)(=O)N2CCCC2)cc1	25*	-15.4	i	6.0	-1.8	-1.2	i	i	-1.28	-13.5
CCN(CC)CCNC(=O)CS(=O)Cc1nc(-c2ccc(C)cc2)oc1C (configuration not stated)	i	-1.0	i	-0.8	-10.7	0.1	i	i	-0.919	-8.0
COc1ccc(CNC(=O)CSc2nnc(NC(=O)c3ccccc3F)s2)cc1	i	-0.5	i	1.5	-10.2	-1.4	x	x	x	x
CCOc1ccc(N2C(=O)CC(NCC#N)C2=O)cc1 (configuration not stated)	25*	-1.4	i	0.6	3.6	-0.6	i	i	-1.12	-5.0
COc1ccccc1CN(C)C(=O)c1ccc(COc2ccccc2)cc1	100*	-1.6	i	1.3	-7.9	0.7	i	i	-0.922	-1.5
CCOc1ccc(NC(=O)C2CCC(C)(C(=O)O)C2(C)C)cc1 (configuration not stated)	25*	1.2	i	0.1	-18.1	-0.2	i	i	-1.1	-5.5
COc1ccc(NC(=O)Cn2cc(C#N)c3ccccc32)cc1	i	0.5	i	0.7	-4.4	-0.6	x	x	x	x
COc1ccccc1S(=O)(=O)N(C)C[C@H]1OCc2cnnn2CCCC(=O)N([C@@H](C)CO)C[C@@H]1C	x	x	x	0.0	1.2	2.3	x	x	x	x
Cc1ccc(S(=O)(=O)CC2CSc3nc4ccccc4n32)cc1 (configuration not stated)	25*	-112.2	i	24.7	8.1	1.9	36.5%*	i	-1.1	-19.5
CSc1ccc(CN(C)C(=O)COc2ccc(C(=O)c3ccccc3)cc2)cc1	100*	-3.7	i	2.4	-2.9	3.4	i	i	-1.33	-7.0
COc1ccc(CC2(CO)CCN(Cc3cnc(-c4ccccc4C)nc3)CC2)cc1	25*	-0.4	i	1.8	-2.0	0.6	i	i	-1.05	-9.0
CC(=O)Nc1ccc(S(=O)(=O)CCC#N)cc1	i	0.8	i	-0.9	-42.5	4.6	i	i	-1.11	-17.5
O=C(Nc1cccc(S(=O)(=O)N2CCCCC2)c1)c1ccc(OCC2CCCO2)cc1 (configuration not stated)	25*	2.2	i	2.1	0.0	1.1	i	i	-1.03	-14.0
O=C(Nc1ccc2c(c1)OCCO2)C1c2ccccc2OCC(=O)N1C1CC1 (configuration not stated)	x	x	x	1.1	x	x	x	x	x	x
COc1cc(OC)c(C(=O)Nc2ncn[nH]2)cc1OC	100*	-0.4	i	-2.3	0.3	0.8	i	i	-1.26	-3.0
Cc1cccc(C)c1NC(=O)C1(C)CN(S(C)(=O)=O)CC(=O)N1Cc1cccs1 (configuration not stated)	x	x	x	-0.4	x	x	x	x	x	x
SMILES	TMEM16A inh	GRIN3A LBD mod	TMEM16A act	MPTP block	CRFBP-R2 block	CRFR2-BP ag	TMEM16A reconf	HEK293 Ca mobil	YFP-HEK293 quench	ClC-1 inh
Cc1n[nH]c(C)c1CCOc1ccc(C(C)C)cc1	25*	-0.3	i	39.8	-14.5	2.4	i	i	-1.12	-18.5
Cc1cccc(NC(=O)CSCC(=O)Nc2cc(S(=O)(=O)N3CCOCC3)ccc2OC(C)C)c1	i	1.0	i	1.6	-0.8	-1.1	x	x	x	x
Cc1ccsc1C(=O)OCc1csc(-c2ccccc2)n1	100*	4.4	i	-3.3	15.3	4.7	16.5%*	i	-1.09	-4.5
CCOc1ccc(NC(=O)Cc2ccc(NC3=NC4CS(=O)(=O)CC4S3)cc2)cc1 (configuration not stated)	i	-0.3	i	-0.3	-25.6	3.7	x	x	x	x
Cc1cccc(C(=O)NCC(=O)OCCOc2ccccc2Cl)c1	i	0.4	i	-0.9	-3.9	-1.8	x	x	x	x
CCC1(c2ccccc2)NC(=O)N(CC(=O)N2CCc3ccccc32)C1=O (configuration not stated)	x	1.1	i	-4.5	-24.8	7.0	x	x	x	x
COc1ccc(CNC(=O)COC(=O)c2ccc(C)c(S(=O)(=O)N3CCOCC3)c2)cc1	x	-1.1	i	-2.4	1.8	-0.1	x	x	x	x
CCc1nc(SCC(=O)Nc2ccc(F)cc2)c2c(=O)n(C)c(=O)n(C)c2n1	i	1.6	i	-0.2	-21.0	-0.9	x	x	x	x
O=C(Nc1ncc([N+](=O)[O-])s1)c1cccs1	25*	-11.3	i	8.5	23.3	32.9	24.5%*	i	-1.08	-3.0
